# Measured values from PubChem BioAssay (NCI).
# “And” between values parts separate entries of the source, which are not always exact repeats. Equal values may be shown once. Compounds without any hit were thinned out: in the full panel of roughly 83,000, 20% have a hit.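 Plates (96-well) were seeded with cells, treated with compound at one concentration, and incubated for 48 hours before percent growth was determined.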 The source made the active and inactive calls.
# Tested on: COLO 205 colon
# Experiment: NCI-60 one-dose screen, 48 h (100 = growth as untreated, 0 = no growth, -100 = all killed)
# Details: 10 µM
# Experimental: Cells are grown in 96 well plates and exposed to the test compound for 48 hours. Compounds are tested at a single concentration, which is 10^-5 M for most compounds. The reported endpoint is percent growth (GI% or GIPRCNT), where numbers from 0 - 100% represent growth inhibition, and numbers from -100% - 0 represent cell death. For example, a value of 40 represents 60% growth inhibition. A value of 0 means no net growth occurred over the course of the experiment. A value of -40 indicates 40% of cells at the beginning of the experiment died by the end of the experiment. A value of -100 means all cells are dead at the end of the experiment.
# NCI-60 Human Tumor Cell Lines Screen was performed using the standard one-dose NCI protocol, which is described in more detail at https://dtp.cancer.gov/discovery_development/nci-60/default.htm.
# Compounds with GIPRCNT values below 10 were considered active. Activity score was based on GIPRCNT using the following formula: […]
# Score is 0 for GIPRCNT values of 100 or above, 50 for GIPRCNT values of 0, and 100 for GIPRCNT values of -100.
row,Structure (SMILES),growth
1,C=NCC#N,113% (inactive) and 111% (inactive)
2,COc1cc2c(cc1OC)C13CCN4CC5=CCOC6CC(=O)N2C1C6C5CC43 (stereo not given),95.8% (inactive) and 89% (inactive)
3,O=C(CCl)Nc1ccc(Cl)cc1,52.3% (inactive)
4,COc1ccccc1/C=C/[N+](=O)[O-],79.3% (inactive)
5,O=C1CCC(=O)N1SC(Cl)(Cl)Cl,112% (inactive)
6,[Cl][Hg][c]1ccc(Cl)s1,-81.2% (active)
7,CC12OOC(c3ccccc31)c1c2ccc2ccccc12 (stereo not given),-65.4% (active)
8,O=C(CBr)Nc1ccc(Cl)cc1,-3.53% (active)
9,N#CCc1ccccc1,107% (inactive)
10,O=[P+](O)c1ccccc1,112% (inactive)
11,O=[N+]([O-])/C=C/c1ccc([N+](=O)[O-])cc1,-8.72% (active) and 50.6% (inactive)
12,[Cl][Hg][c]1ccc2ccccc2c1,-87.4% (active)
13,Cn1c(O)c(N=O)c(=O)n(C)c1=O,110% (inactive) and 111% (inactive)
14,CC/C(=C/c1ccc(OC)cc1OC)[N+](=O)[O-],-40.7% (active)
15,CC[C@@H](C)[C@@H]1NC(=O)C(NC(=O)C(CC(C)C)N(C)C(=O)C2CCCN2C(=O)C(C)O)C(C)OC(=O)C(Cc2ccc(OC)cc2)N(C)C(=O)C2CCCN2C(=O)C(CC(C)C)NC(=O)C(C)C(=O)C(C(C)C)OC(=O)C[C@H]1O (stereo not given in full),-69.5% (active)
16,CN(CCCl)c1ccc(/C=C/C2=[N+](C)c3ccccc3C2(C)C)cc1,-7.09% (active)
17,[O-][n+]1ccccc1S,16.1% (inactive)
18,Cc1ccc(C(=O)C2C(c3ccccc3)N2C2CCCCC2)cc1 (stereo not given),126% (inactive) and 110% (inactive)
19,ClCc1ccc2ccccc2n1,128% (inactive)
20,O=[N+]([O-])c1ccc(Br)c([N+](=O)[O-])c1,0.504% (active)

row,Structure (SMILES),growth
1,C[C@]12CC[C@H]3[C@@H](CCC4=CC(=O)CC[C@@H]43)[C@@H]1CC[C@@H]2OC(=O)N(CCCl)N=O,58.8% (inactive)
2,O=C(O)c1cc(Cc2ccc(O)c(C(=O)O)c2)ccc1O (tested in a mixture with another compound),42.4% (inactive)
3,COc1ccccc1[As]=[As]c1ccccc1OC (stereo not given),-93.1% (active)
4,COc1ccc(/C=C\[N+](=O)[O-])cc1OC,76.5% (inactive) and 64.5% (inactive)
5,C#CC1(O)CCC(C(C)(C)C)CC1 (stereo not given),114% (inactive)
6,COc1cc(/C=C(/C)[N+](=O)[O-])ccc1O,60.8% (inactive) and 47.9% (inactive)
7,Cc1cc(C(C)(C)c2ccc(O)c(C)c2)ccc1O,100% (inactive)
8,COC(C(=O)C(O)C(C)O)C1Cc2cc3cc(OC4CC(OC(C)=O)C(OC5CC(O)C(OC)C(C)O5)C(C)O4)cc(O)c3c(O)c2C(=O)C1OC1CC(OC2CC(OC3CC(C)(O)C(OC(=O)C(C)C)C(C)O3)C(O)C(C)O2)C(O)C(C)O1 (stereo not given),-83.5% (active)
9,CC(=O)[O][Hg][c]1c(C)c(C)cc(C)c1C,-9.36% (active)
10,NC(=O)c1cc([N+](=O)[O-])c(Cl)c([N+](=O)[O-])c1,-71.1% (active)
11,NC(Cc1ccccc1)c1ccccc1 (stereo not given),103% (inactive) and 105% (inactive)
12,Oc1ccccc1-c1ccccc1,110% (inactive) and 112% (inactive)
13,CC[C@@]1(O)C[C@H](OC2CC(N(C)C)C(O)C(C)O2)c2c(cc3c(c2O)C(=O)c2c(O)ccc(O)c2C3=O)[C@H]1C(=O)OC (stereo not given in full),-80.1% (active)
14,CC/C(=C/c1ccc(OC)cc1)[N+](=O)[O-],-60.3% (active)
15,CC(=O)Nc1c2sscc-2n(C)c1=O,-87.1% (active)
16,COC(=O)C1C(O)C(C)C(O)C(C)/C=C\C=C(C)C(=O)Nc2c(C)c(OC(C)=O)c3c(c2O)C(=O)C(C)=C2OCOC(=C23)C(C)=CC(C)(O)C(O)C(C)C1O (stereo not given),94.7% (inactive)
17,O=[N+]([O-])/C=C/c1ccc(Cl)cc1[N+](=O)[O-],-20.9% (active)
18,NC(=O)c1cc([N+](=O)[O-])c(Cl)c([N+](=O)[O-])c1Cl,-54.1% (active)
19,O=[N+]([O-])c1ccc(N2CCOCC2)c2c1no[n+]2[O-],-53.1% (active)
20,CC(C)C1(NC(=O)C2CC3c4cccc5[nH]cc(c45)CC3N(C)C2)OC2(O)C3CCCN3C(=O)C(Cc3ccccc3)N2C1=O (stereo not given),106% (inactive)
